# Measurements as given in the supplement of paper PMC4166925.
# ± gives the standard deviation of the averaged measurements. The full ranking holds about 33,000 sequences; the median of “E-score (dimensionless, -0.5 to 0.5)” is about -0.046, and the highest 2% start at about 0.36. Only a selection was taken, and the highest values are over-represented in it overall.
# Test system: T1, SpTbr T-box DNA-binding domain (GST fusion)
# T1 sequence: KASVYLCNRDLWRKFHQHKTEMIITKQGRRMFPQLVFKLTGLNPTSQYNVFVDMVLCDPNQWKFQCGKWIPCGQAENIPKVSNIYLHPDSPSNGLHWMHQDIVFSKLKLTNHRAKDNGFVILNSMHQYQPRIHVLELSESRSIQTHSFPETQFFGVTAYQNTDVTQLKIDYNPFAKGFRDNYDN
# Assay: PBM E-score of 8-mer (E-score (dimensionless, -0.5 to 0.5)); Tbr is Tbrain of the sea star Patiria miniata (Pm) or the sea urchin Strongylocentrotus purpuratus (Sp); higher = stronger binding preference
# Conditions: the construct has about 5 more residues each side
# How it was run: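 GST-fused Tbr T-box DNA-binding domains (the whole T-box plus about five flanking residues) were expressed in BL21 E. coli at 20 °C and purified by glutathione affinity chromatography. Universal Agilent oligonucleotide arrays were made double-stranded by primer extension, incubated with 200 nM protein in PBS (pH 7.5), then scanned and quantified. Every ungapped 8-mer was scored from probe intensities. The Universal PBM Analysis Suite gave each word an enrichment E-score, averaged over duplicate arrays.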
row,Sequence,PBM E-score of 8-mer
1,AGGTGGAG,0.158 ± 0.025
2,CTGACAAA,0.0345 ± 0.084
3,AAACCTTA,-0.0223 ± 0.025
4,AACAACAC,0.373 ± 0.013
5,ACTTCGAG,0.0665 ± 0.024
6,AACTTGCG,0.198 ± 0.0091
7,ACACGTCA,0.319 ± 0.017
8,GGTGCGGA,0.404 ± 0.023
9,CACCTACA,0.371 ± 0.014
10,AAGGTGCG,0.4522 ± 0.0011
11,AAGGGTAG,-0.0117 ± 0.11
12,AAACCTGT,0.0331 ± 0.12
13,CACTGAGC,0.00197 ± 0.0073
14,TAACACCA,0.43 ± 0.011
15,GACACCAC,0.367 ± 0.039
16,CCACCTAC,0.248 ± 0.043
17,AGCGTGTC,0.152 ± 0.072
18,AGGCGCGA,0.471 ± 0.0037
19,TAGTGAGA,0.209 ± 0.089
20,ATTCACGA,0.288 ± 0.047
21,GGTTATAC,0.0871 ± 0.041
22,AGGCGTGG,0.321 ± 0.044

row,Sequence,PBM E-score of 8-mer
1,CGCGAAAG,0.387 ± 0.015
2,CCGACCCG,-0.073 ± 0.13
3,TCCTCACA,0.3492 ± 0.0024
4,CGGCGTGC,0.00958 ± 0.15
5,GCACACAC,0.294 ± 0.035
6,ACACACAA,0.148 ± 0.02
7,CTCACCAA,0.133 ± 0.059
8,CGTGTGTA,0.096 ± 0.044
9,CAGTCCAC,0.192 ± 0.026
10,AACACCGT,0.243 ± 0.091
11,ACTGCGAT,0.117 ± 0.0014
12,ACCACACA,0.248 ± 0.037
13,CGCACCTA,0.43 ± 0.0064
14,AACCTATA,-0.123 ± 0.024
15,CTAGCACA,0.271 ± 0.018
16,AGCAACAA,0.1945 ± 0.00053
17,CATCGCAC,0.376 ± 0.019
18,AAAAGTGA,0.169 ± 0.069
19,AACACGTC,0.372 ± 0.009
20,GATTTCAC,0.332 ± 0.023
21,AAAGTGAG,0.217 ± 0.0053
22,ACCAACAC,0.273 ± 0.0089

row,Sequence,PBM E-score of 8-mer
1,ATGACAAC,0.222 ± 0.017
2,CTGGGGAA,0.00742 ± 0.052
3,CCACGGGC,-0.227 ± 0.019
4,CCGCACCA,0.186 ± 0.032
5,ACTCTTCT,-0.224 ± 0.0037
6,ATCAATCC,-0.172 ± 0.082
7,ATAGGTGA,0.284 ± 0.032
8,ATGTAAAC,0.0731 ± 0.026
9,CGTTGTGA,0.162 ± 0.028
10,CGGCGCTA,0.152 ± 0.019
11,TGACCTCA,0.0321 ± 0.076
12,AAGAGTAT,-0.163 ± 0.024
13,CACCTCAA,0.375 ± 0.024
14,ACACATTC,0.38 ± 0.022
15,GACAACTC,0.252 ± 0.019
16,ACACTCAC,0.366 ± 0.004
17,CATCGATA,-0.00022 ± 0.06
18,AATATCAT,-0.161 ± 0.0081
19,CGTGCTAA,0.349 ± 0.0041
20,GACTCGAC,-0.0494 ± 0.0017
21,CGGGGTGC,0.233 ± 0.02
22,GTACTTGA,0.0232 ± 0.044

row,Sequence,PBM E-score of 8-mer
1,CCATGGCG,-0.204 ± 0.015
2,GAACAAAA,-0.0265 ± 0.017
3,AGACACCC,0.156 ± 0.041
4,GCTTACAC,0.219 ± 0.012
5,AACACCTT,0.479 ± 0.0049
6,GTGTCACA,0.436 ± 0.011
7,AGACTTAT,0.00662 ± 0.019
8,GAGTGCGC,-0.0493 ± 0.043
9,AATCTCTA,-0.14 ± 0.0019
10,GCCCGTCC,-0.216 ± 0.0065
11,ACCTATTC,0.0131 ± 0.033
12,CGAGAGTA,0.0304 ± 0.018
13,AGACCTAT,-0.142 ± 0.047
14,CACTCGGC,0.143 ± 0.021
15,GCGTCAAA,0.31 ± 0.029
16,CTATCCTA,-0.171 ± 0.0083
17,CGGGTGCC,0.18 ± 0.0043
18,AAGGTGAT,0.384 ± 0.023
19,CGCTGGCC,-0.032 ± 0.027
20,CCCATCGA,-0.2033 ± 0.0016
